Laboratory results reported in PubChem BioAssay.
Entries with a potency or affinity are not part of this list. Calls of active or inactive are those of the source.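 How the source made its calls: active means a fitted half-maximal concentration no higher than twice the top valid tested dose, with signal falling as cells die; inconclusive means flat curve between -70% and -30%, or poor fit; inactive means the rest, including signal rising instead of falling.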

Assay: viability loss in HeLa cells – cell-based, ATP luminescence, cherry-pick samples, cytotoxicity control, dose response (AID 687004)
Settings: ATP luminescence (CellTiter-Glo), 48 h; series mostly up to 26 µM
In the case of `O=C(COc1ccc2c(c1)CCC2)NCc1ccccc1`, the outcome is reported as “inactive”.
In the case of `O=C(c1cccs1)N1CCN(c2nc3ccccc3s2)CC1`, the outcome is reported as “inactive”.
In the case of `COc1cccc(S(=O)(=O)Nc2ccc3c(c2)OC[C@@H](C)NC[C@H](C)[C@@H](OC)CN(C)C3=O)c1`, the outcome is reported as “inactive”.
With `Cc1cccc(C)c1NC(=O)C1CCCCN1C` (stereo not given) the outcome was “inactive”.
In the case of `COc1ccc(NC(=O)CSc2ncnc3c2cnn3CCc2ccccc2)cc1`, the outcome is reported as “inactive”.
With `CNC[C@@H]1Oc2c(NS(=O)(=O)c3ccc(Cl)cc3)cccc2C(=O)N([C@H](C)CO)C[C@H]1C` the outcome was “inactive”.
For `COc1ccc(N(C)C(=O)c2cn(CC(C)C)c(=O)c3cc(OC)c(OC)cc23)c(OC)c1`, the outcome was “inactive”.
In the case of `Cc1noc(C)c1NC(=O)N(C)C[C@@H]1Oc2ccc(NC(=O)NC(C)C)cc2CC(=O)N([C@@H](C)CO)C[C@@H]1C`, the outcome is reported as “inactive”.
In the case of `COc1ccc(CN(C)C[C@H]2Oc3ccc(NS(C)(=O)=O)cc3CC(=O)N([C@@H](C)CO)C[C@H]2C)cc1`, the outcome is reported as “inactive”.
In the case of `CN(C)CCCn1c(=O)n(C2CCCCC2)c(=O)c2c3c(sc21)CCCCC3`, the outcome is reported as “inactive”.
In the case of `O=S1(=O)CCC(N=Cc2cc(Br)ccc2O)C1` (stereo not given), the outcome is reported as “inactive”.
In the case of `C[C@H]1CN([C@@H](C)CO)S(=O)(=O)c2ccc(Br)cc2O[C@H]1CN(C)S(=O)(=O)c1ccccc1F`, the outcome is reported as “inactive”.
In the case of `Cc1ccc2c(C)c(C(=O)N3CCN(Cc4ccccn4)CC3)oc2c1C`, the outcome is reported as “inactive”.
For `CNC(=O)CN(c1ccccc1)S(=O)(=O)c1ccc(F)cc1`, the outcome was “inactive”.
With `CNC[C@@H]1OCCCC[C@@H](C)Oc2ccc(NC(=O)NC(C)C)cc2C(=O)N([C@@H](C)CO)C[C@H]1C` the outcome was “inactive”.
For `COc1ccc(C2CC(c3cccs3)=NN2C(=O)c2ccco2)cc1OC` (stereo not given), the outcome was “inactive”.
With `CCC(C)c1ccc(NC(=S)N2CCN(c3ccccn3)CC2)cc1` (stereo not given) the outcome was “inactive”.
With `C[C@H](NC(=O)C[C@H]1CC[C@@H](NC(=O)Cc2ccccn2)[C@@H](CO)O1)c1ccccc1` the outcome was “inactive”.
In the case of `O=C(C[C@@H]1CC[C@@H](NC(=O)c2cccnc2)[C@@H](CO)O1)NCCN1CCCCC1`, the outcome is reported as “inactive”.
For `O=C(C[C@@H]1CC[C@H](NC(=O)Cc2ccccn2)[C@@H](CO)O1)NCCc1ccccc1`, the outcome was “inactive”.
For `O=C(Nc1ccc2ncccc2c1)c1ccccc1`, the outcome was “inactive”.
In the case of `CCC(=O)N1[C@H](CN(C)C(C)=O)[C@@H](c2ccc(C3=CCCCC3)cc2)[C@@H]1CO`, the outcome is reported as “inactive”.
With `O=C(CSc1ncnc2c1cnn2-c1ccccc1)NCC1CCCO1` (stereo not given) the outcome was “inactive”.
With `C[C@H](CO)N1C[C@H](C)[C@@H](CN(C)C(=O)Nc2ccc3c(c2)OCO3)Oc2ccc(NS(=O)(=O)c3cccs3)cc2C1=O` the outcome was “inactive”.
With `Cc1cc(OCC(=O)NC(C)c2ccccc2)ccc1[N+](=O)[O-]` (stereo not given) the outcome was “inactive”.
